Pf growth 48h – inhibits P. falciparum growth in the first generation, 48 h. actives 5.9% (n = 310,000). Potency, µM (doses to about 28.7 µM), without a hit: top-dose activity change, negative = inhibition, hits mostly inhibitors. P. falciparum luciferase growth in erythrocytes, 48 h
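Luminescence readout; reporter = integrated firefly luciferase in P. falciparum. RBC culture at 2% hematocrit, 0.1% parasitemia final, 37 C/5% CO2; decreased signal taken as growth inhibition.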
AmpC no deterg – AmpC beta-lactamase inhibition without detergent; P00811; AmpC nitrocefin hydrolysis, absorbance 480 nm, 0.0001% Triton; Potency, µM (highest dose often 57.1 µM), inactives show at the top dose activity change, negative = inhibition, actives largely listed as inhibitors; actives 0.52% (n = 330,000);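 note: plate controls were no compound for no effect and no enzyme for full effect; nearly all actives have a fitted effect of over 20% in size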
Target sequence (P00811 whole entry, looked up): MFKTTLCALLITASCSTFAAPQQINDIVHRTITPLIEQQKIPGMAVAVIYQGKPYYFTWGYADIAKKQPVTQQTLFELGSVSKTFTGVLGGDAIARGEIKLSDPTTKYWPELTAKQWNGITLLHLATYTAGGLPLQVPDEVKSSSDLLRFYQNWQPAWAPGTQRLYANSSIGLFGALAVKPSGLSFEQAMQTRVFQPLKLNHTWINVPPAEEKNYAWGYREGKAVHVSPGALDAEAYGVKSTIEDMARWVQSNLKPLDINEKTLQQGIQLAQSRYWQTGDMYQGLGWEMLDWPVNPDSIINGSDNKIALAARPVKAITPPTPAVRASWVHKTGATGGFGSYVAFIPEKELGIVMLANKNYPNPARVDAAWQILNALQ
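20 mM phosphate pH 7.0 + 0.01% (detergent screen) or 0.0001% Triton X-100; 5.3 nM AmpC reagent; cpd preinc 15 min RT; nitrocefin (800 uM stock) to start; A480 q20 s × 4 min; Activity was normalised to no-enzyme and no-compound control wells.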
Pf growth 96h – P. falciparum growth inhibition at 96 hours; actives 6.9% (n = 320,000); Potency, µM (titrated, usually from 28.7 µM), inactives show at the top dose activity change, negative = inhibition, actives largely listed as inhibitors; AID 504834; P. falciparum luciferase reporter growth, 96 h
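Readout is luminescence from an integrated firefly luciferase in P. falciparum. Red cells, 2% hematocrit and 0.05% parasitemia final, were cultured with compound through two parasite generations (96 hours) at 37 C, 5% CO2.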
AMA1-RON2 inh – disrupts binding of P. falciparum AMA1 to RON2 | AlphaScreen AMA1-biotinylated RON2 peptide binding | Potency, µM (series often up to 58.2 µM), inactives show at the top dose activity change, negative = inhibition, most hits filed as inhibitors | actives 0.2% (n = 360,000);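 note: 0% = vehicle wells and -100% = peptide control; nearly all actives have a fitted effect of over 45% in size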
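AMA1 (3D7) with his tag at 25 nM final met compounds first, then biotinylated RON2 peptide at 25 nM; detection used donor plus acceptor beads, 10 µg/mL apiece, read by AlphaScreen after 30 min at room temperature.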
AmpC inh detg – inhibitors of E. coli AmpC beta-lactamase with detergent | AmpC hydrolysis of nitrocefin, absorbance 480 nm, 0.01% Triton | actives 0.041% (n = 370,000) | Potency, µM (highest dose often 114 µM), for the others: top-dose activity change, negative = inhibition, usual class: inhibitors | P00811;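 note: 0% = no-compound wells and -100% = no-enzyme wells; nearly all actives have a fitted effect of over 25% in size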
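AmpC (5.3 nM in the dispensed reagent) in 20 mM phosphate pH 7.0 with 0.01% (detergent screen) or 0.0001% Triton X-100 was preincubated with compounds for 15 min at room temperature. Nitrocefin was then added from an 800 uM solution, and hydrolysis was followed at 480 nm.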
HCV inhibitor – blocks hepatitis C virus; Huh7.5.1 HCVcc-Cre infection, luciferase reporter, 44 h; Potency, µM (highest dose often 41.8 µM), without a hit: at the top dose activity change, negative = inhibition, actives largely listed as inhibitors; actives 3.4% (n = 340,000)
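Infectious HCV cell culture screen: compound-treated cells (1,000/well, pre-plated 4 h) are infected with HCVcc-Cre at roughly 0.5 moi and grown 44 h. Infection is quantified by luciferase signal after 15 min substrate incubation at room temperature.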
An asterisk follows results filed as active; ? = inconclusive; / = not tested or not shown; [ ] = another dose, or the depositor's remark. Compounds with a hit are over-represented: about 11% of the library has one in this group of screens. Calls come from the whole dose curve; as a rule, active = well fitted curve in the direction sought with a large enough effect; inconclusive = small, poorly fitted or top-dose-only effect, or another doubt; inactive = no such curve, though single readings can be large; an effect the other way counts as inactive or inconclusive. Unless noted, % is set by controls: 0 for no effect and ±100 for the full control effect; potency is the fitted concentration of half-maximal effect.

SMILES	Pf growth 48h	AmpC no deterg	Pf growth 96h	AMA1-RON2 inh	AmpC inh detg	HCV inhibitor
COc1ccccc1N1CCN(C(c2cc3cc(C)ccc3[nH]c2=O)c2nnnn2C2CCCC2)CC1 (stereo not drawn)	?	-1.5%	11.9%	-3.8%	?	-12.3%
C=CCc1ccccc1OCCSc1nc(-c2cccs2)nc2cc(=O)[nH]n12	/	/	/	/	8.3%	/
OCCNC1=NCCN1	1.3%	-13.7%	21.0%	15.6%	-1.0%	17.3%
CCOc1ccc(NC(=O)CSc2ncc(S(=O)(=O)c3ccc(F)c(C)c3)c(=O)[nH]2)cc1	/	/	/	/	5.2%	/
CS(=O)(=O)c1ccc(C(=O)N2CCN(Cc3ccccc3)CC2)cc1	-10.9%	-12.9%[11.4 µM]	-1.5%	5.2%	-12.2%	3.4%
CCCCc1ccc(C(=O)N/C(=C\c2ccc(C)cc2)C(=O)NC2CCCCC2)cc1	/	/	/	/	4.7%	/
CN(C)S(=O)(=O)c1ccc(C(=O)Nc2ccccc2F)cc1	10.7%	2.1%	/	-15.5%	-6.3%	10.7%
CCc1cc2c(nc1CC)CCN(CC/C(C)=N/OC[C@H]1O[C@H](c3ccccc3)C=C[C@@H]1Oc1ccc(OC)cc1)C2	?	196.7%	4.65µM*	/	?	-14.9%[8.37 µM]
O=c1cc(NS(=O)(=O)c2ccccc2)nc(SCc2ccc(Cl)cc2)[nH]1	?	-38.0%	?	2.6%	2.4%	?
COc1cccc(NC(=O)C(Cc2ccccc2)NS(=O)(=O)c2ccc3c(c2)oc(=O)n3C)c1 (stereo not drawn)	/	/	/	/	-8.1%	/
CC(=O)Nc1ccc(C=NNc2nnc(NN=Cc3ccc(NC(C)=O)cc3)c3ccccc23)cc1	/	/	/	2.5%	/	22.4µM*
C[C@@H](CN1CCC(Cc2ccccc2)CC1)[C@@H](O)c1ccc(O)cc1	?	-29.7%	-14.1%	-7.2%	-13.8%	?
COc1cc(OC)cc(C(=O)Oc2c(Sc3ccccc3)c(C)nn2C(C)(C)C)c1	/	/	/	/	-3.6%	/
CN(C)c1ccc(/C=C/c2cc[n+](C)cc2)cc1	/	-3.3%	?	-18.9%	?	1.78µM*
C#CCOCCOCCOCCNc1nc(N2CCN(C(=O)[C@H]([C@@H](C)CC)n3cc(CCCCN)nn3)CC2)nc(N2CCN(C(=O)[C@H](C)n3cc(CCC(=O)O)nn3)CC2)n1	11.0%	357.8%	?	4.8%	8.0%	-0.7%
O=C(c1ccccc1)c1coc2c1C(=O)c1ccccc1C2=O	?	-13.8%	-16.2%	11.1%	-5.8%	-0.2%
Cc1cc(Cl)c(S(=O)(=O)NC2CCCC2)cc1OCC(=O)NC1CCCCC1	/	-0.7%	?	5.6%	-6.0%	7.08µM*
COc1cc(OC)c(N(C)C(=O)CSc2c3c(nc4ccc(Cl)cc24)CCCC3)cc1Cl	/	/	/	/	2.8%	/
CCOC(=O)Cn1cc(C(=O)c2cccs2)c2ccccc21	30.9%	-0.1%	0.8%	-1.0%	6.9%	8.91µM*
NS(=O)(=O)c1ccc(N2N=C(c3ccccc3)CC2c2ccc(F)cc2)cc1 (stereo not drawn)	11.7µM*	?	?	64.3%	-0.5%	?
CCc1nnc(NC(=O)c2ccc(F)c(S(=O)(=O)N3CCCCC3)c2)s1	8.0%	-20.9%	11.7µM*	-3.5%	-0.1%	2.2%
CC(=O)c1cccc(NC(=O)CN2C(=O)CCc3cc(S(=O)(=O)N4CCCCC4)ccc32)c1	/	/	/	/	-1.8%	/
Cc1ccc(S(=O)(=O)CC(=O)Nc2nc3c(C)cccc3s2)cc1	/	/	/	/	-7.0%	/
COc1ccc(-n2nc(C(=O)NCC(=O)N3CCN(Cc4ccccc4)CC3)c3ccccc3c2=O)cc1OC	?	25.6%	1.04µM*	-7.3%	-11.4%	-1.2%
COC(=O)C1=C(c2ccccc2)c2ccccc2S(=O)(=O)N1CC(=O)Nc1ccccc1Cl	/	/	/	/	-2.7%	/
SMILES	Pf growth 48h	AmpC no deterg	Pf growth 96h	AMA1-RON2 inh	AmpC inh detg	HCV inhibitor
Cc1cccc(NC(=O)c2ccc([N+](=O)[O-])s2)n1	?	-9.8%	8.28µM*	4.1%	3.1%	15.5%
N#Cc1cccc(NC(=O)CN2C(=O)NC3(CCCCCC3)C2=O)c1	-10.4%	-33.2%	?	-17.1%	-4.0%	7.4%
CCc1ccc(CNC(=O)c2c(C)oc3ncn(CC(C)C)c(=O)c23)cc1	/	/	/	/	27.1%	/
CCc1ccccc1NC(=O)C1CCCN(C(=O)c2cnn(-c3ccccc3)c2-n2cccc2)C1 (stereo not drawn)	/	/	/	/	9.6%	/
COc1ccc2c(c1)-c1c(sn(-c3ccccc3)c1=S)C(C)(C)N2	?	-32.3%	-3.1%	12.6µM*	-13.1%	?
CC1CCc2c(sc3nc(CN4CCOCC4)nc(N4CCc5ccccc5C4)c23)C1 (stereo not drawn)	13.1µM*	67.6%	4.65µM*	-29.4%	-10.8%	?
COc1ccc(C(=O)c2ccc(OC)cc2O)c(O)c1	?	-33.1%	31.9%[5.75 µM]	6.1%	-17.7%	-11.6%
Cc1cc(C)c(S(=O)(=O)c2cccc(Cl)c2)c(Cl)n1	10.4µM*	-1.5%	?	-24.1%	-23.3%	?
COc1ccc2oc(=O)c(-c3csc(-c4ccc(Br)cc4)n3)cc2c1	/	/	/	/	12.5%	/
NNC(=S)NCc1ccccc1	?	-44.4%	9.28µM*	59.0%	-0.1%	8.9%
COc1cc(-c2nn3c(-c4ccccn4)nnc3s2)cc(OC)c1OC	19.7%	-18.1%	-9.7%	/	?	/
NC(N)=NCC(O)CN(c1ccccc1)c1ccccc1 (stereo not drawn)	1.17µM*	-8.6%	1.47µM*	-19.9%	6.9%	6.4%
CCC(C)Nc1nc(-c2ccccn2)nc2ccccc12 (stereo not drawn)	/	-24.5%	0.928µM*	44.9%	-5.4%	?
Cc1[nH]c2ccccc2c1C(=O)CN1C(=O)NC2(CC(C)CC(C)(C)C2)C1=O (stereo not drawn)	?	-27.3%	10.4µM*	-2.8%	?	2.3%
COC(=O)c1cn(NC(=O)C2CCCO2)c(=O)c2ccccc12 (stereo not drawn)	0.5%	1.4%	11.7µM*	4.0%	7.2%	2.8%
COCc1cc(Sc2ccc(Cl)cc2Cl)nc(-c2ccccc2)n1	11.7µM*	-38.3%	?	-1.0%	-13.3%	-5.1%
O=C(NCCn1cc(SCc2ccccc2Cl)c2ccccc21)c1cccs1	/	/	/	/	1.3%	/
COc1ccc(C(=O)C[n+]2cccc3cc(C)ccc32)cc1	14.7µM*	-3.6%	?	-2.2%	3.5%	-19.2%
Cc1sc2nc(CN3CCOCC3)nc(N3CCC(C(N)=O)CC3)c2c1C	-21.2%	21.2%	?	5.0%	-18.4%	1.5%
O=C(Nc1ccccc1)Nc1ccc(Br)c(Cl)c1	?	-20.3%	0.0%	26.2%	-8.8%	12.6µM*
COc1ccc(C2N(c3cc(C)on3)C(=O)C3CCCN32)cc1OC (stereo not drawn)	8.6%	-3.1%	?	6.6%	0.1%	18.2%
O=C(c1ccc2c(c1)N(Cc1cccc(Cl)c1)C(=O)c1ccccc1S2)N1CCOCC1	/	/	/	/	5.6%	/
CCN(CC)c1ccc(N=C2C(=O)Nc3ccccc32)cc1	3.29µM*	-8.0%	?	?	-3.8%	?

Screening results: PubChem, National Center for Advancing Translational Sciences (NCATS)
